Assay results from the supplement of paper PMC4709259.
Structures can show the parent of a compound that is named as a salt. ± gives the standard deviation.

Assays:
Jurkat [1] = test: mean cell size (FSC-A) relative to DMSO control (fraction of control); higher = larger cells; conditions: 48 h
In short: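 Jurkat cells at 600 cells/µl were incubated for 1 h and then treated for 48h with the Enzo Screen-Well FDA Approved Drug Library v2.0 at 25µM, with DMSO at 0.9% (v/v) final. Compounds that reduced counts below 20% of controls were retested in 10-fold dilutions down to 25nM. Cell count and mean cell size, taken as forward scatter area, were measured by flow cytometry relative to solvent-only controls. Each plate carried 6-12 controls, and values are means of 3 biological replicates.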

Jurkat [2] = test: cell count relative to DMSO control (fraction of control); higher = more cells (less growth inhibition); conditions: 48 h

**Q.** How did the mean cell size (Jurkat [1]) turn out when `Nc1c(CC(=O)O)cccc1C(=O)c1ccc(Br)cc1` [Bromfenac] (concentration: 25 µM) was run?
**A.** 0.938 ± 0.018

**Q.** What about the cell count (Jurkat [2]) of the same compound?
**A.** 1.05 ± 0.05

**Q.** `CN(C)CCCN1c2ccccc2Sc2ccc(Cl)cc21` [Chlorpromazine·HCl] (concentration: 2.5 µM) was tested. Which mean cell size (Jurkat [1]) did it give?
**A.** 1.06 ± 0.017

**Q.** What about the cell count (Jurkat [2]) of the same compound?
**A.** 0.631 ± 0.15

**Q.** `CCCN1CCCC[C@H]1C(=O)Nc1c(C)cccc1C` [Ropivacaine·HCl Monohydrate] (concentration: 25 µM) was tested. Which mean cell size (Jurkat [1]) did it give?
**A.** 0.978 ± 0.014

**Q.** What about the cell count (Jurkat [2]) of the same compound?
**A.** 0.995 ± 0.057

**Q.** With `CCOC(=O)C1=C(C)NC(C)=C(C(=O)OC)C1c1cccc(Cl)c1Cl` (configuration not stated) [Felodipine] (concentration: 25 µM) as the compound, how does the mean cell size (Jurkat [1]) read?
**A.** 0.9169 ± 0.007

**Q.** What about the cell count (Jurkat [2]) of the same compound?
**A.** 0.922 ± 0.12

**Q.** For `CC(=O)Oc1ccc(C(c2ccc(OC(C)=O)cc2)c2ccccn2)cc1` [Bisacodyl] (concentration: 25 µM), which mean cell size (Jurkat [1]) is on record?
**A.** 0.915 ± 0.013

**Q.** What about the cell count (Jurkat [2]) of the same compound?
**A.** 0.813 ± 0.09

**Q.** What does the source list for `Clc1ccc(CSC(Cn2ccnc2)c2ccc(Cl)cc2Cl)cc1` (configuration not stated) [Sulconazole Nitrate] (concentration: 25 µM)?
**A.** mean cell size (Jurkat [1]): 0.953 ± 0.023; cell count (Jurkat [2]): 0.923 ± 0.11

**Q.** `CC(C)(C)NC(=O)[C@@H]1CN(Cc2cccnc2)CCN1C[C@@H](O)C[C@@H](Cc1ccccc1)C(=O)N[C@H]1c2ccccc2C[C@H]1O` [Indinavir] (concentration: 25 µM) was tested. Which mean cell size (Jurkat [1]) did it give?
**A.** 0.93 ± 0.056

**Q.** What about the cell count (Jurkat [2]) of the same compound?
**A.** 0.539 ± 0.068

**Q.** Which mean cell size (Jurkat [1]) does the source give for `C[C@]12CC[C@@H]3c4ccc(O)cc4CC[C@H]3[C@@H]1CCC2=O` [Estrone] (concentration: 25 µM) here?
**A.** 0.963 ± 0.033

**Q.** What about the cell count (Jurkat [2]) of the same compound?
**A.** 0.842 ± 0.094

**Q.** Which mean cell size (Jurkat [1]) does the source give for `C[C@H](CS)C(=O)N1CCC[C@H]1C(=O)O` [Captopril] (concentration: 25 µM) here?
**A.** 0.951 ± 0.029

**Q.** And the cell count (Jurkat [2])?
**A.** 1.01 ± 0.099

**Q.** Which results are given for `CC(C)[N+]1(C)[C@@H]2CC[C@H]1CC(OC(=O)C(CO)c1ccccc1)C2` (some centres not stated) [Ipratropium·Br] (concentration: 25 µM)?
**A.** mean cell size (Jurkat [1]): 1.01 ± 0.029; cell count (Jurkat [2]): 0.704 ± 0.18

**Q.** Which results are given for `CCS(=O)(=O)CCn1c([N+](=O)[O-])cnc1C` [Tinidazole] (concentration: 25 µM)?
**A.** mean cell size (Jurkat [1]): 0.992 ± 0.049; cell count (Jurkat [2]): 0.528 ± 0.018
